PubChem BioAssay
Active and inactive are the calls of the source.

How the values were obtained:
[1] = tested on: PRMT1 (protein arginine N-methyltransferase 1); test: PRMT1 binders on small-molecule microarrays, primary screen, biochemical, small-molecule microarray, 635 nm fluorescence (AID 1088); conditions: small-molecule microarray binding, higher = more signal;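 also: binding of Prmt1 protein to compounds spotted on small-molecule microarray slides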
[2] = yeast growth modulation, basal conditions, primary screen, YJM789 clinical isolate, OD600, 24 h (AID 1089);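 also: growth of clinical yeast isolate S. cerevisiae YJM 789 seeded 1000 cells per well; test concentration not given here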; conditions: S. cerevisiae YJM789 growth, higher = more signal, called active from +8 up or from −8 down
[3] = fission yeast growth modulation, primary screen, strain 972, OD600, 24 h, no modulator (AID 1090);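 also: basal condition with compound alone and no growth modifier present; test concentration not given here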; conditions: S. pombe 972 growth, higher = more signal, called active from +8 up or from −8 down
[4] = S. cerevisiae growth modulation with rapamycin, primary screen, strain BY4716, OD600, 96 h (AID 1091); conditions: higher = more signal, called active from +8 up or from −8 down; also: test concentration not given here
[5] = target: Torsin-1A-interacting protein 2 (Homo sapiens) (UniProt Q8NFQ8); test: LULL1 binders on small-molecule microarray, primary screen, cell lysate, human LULL1 lysate, 635/667 nm fluorescence (AID 1092); conditions: hLULL1 lysate binding, 635 nm fluorescence, higher = more signal;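 also: probe is lysate of COS7 cells overexpressing human LULL1; score merges per-feature 667 nm fluorescence with signal-to-noise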
[6] = E. coli growth modulation, two-sided OD650, primary screen, E. coli filamentation project, strain DRC41, 24 h (AID 1093); conditions: OD650, 24 h, higher = more signal, called active from +8 up or from −8 down;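 also: MC1000 strain lacking acrAB efflux and sulA so SOS filamentation is blocked; test concentration not given here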
[7] = small-molecule microarray binders of probe aLefty2, primary screen, biochemical, biotinylated probe, 635/667 nm fluorescence (AID 1094); conditions: higher = more signal;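 also: score merges spot fluorescence near 667 nm with spot signal-to-noise ratio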
[8] = tested on: Noggin (protein binding on small-molecule microarray); test: Noggin binders on small-molecule microarray, primary screen, biochemical, 635/667 nm fluorescence (AID 1095); conditions: 635 nm fluorescence, higher = more signal;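 also: score merges 667 nm feature fluorescence with signal to noise over triplicate slides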
[9] = target: Neurogenic locus notch homolog protein 3 (Homo sapiens) (UniProt Q9UM47); test: NOTCH3 binders on small-molecule microarray, primary screen, biochemical, 635/667 nm fluorescence (AID 1096); conditions: NOTCH3 binding, 635 nm fluorescence, higher = more signal
[10] = small-molecule microarray binders of probe aEGFR, primary screen, biochemical, biotinylated probe, 635/667 nm fluorescence (AID 1097); conditions: higher = more signal;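 also: probe is a biotinylated anti-EGFR antibody binding compounds printed on slides; score combines fluorescence near 667 nm and signal to noise of each spot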
[11] = tested on: Plasmodium falciparum Sir2 (PF13_0152, Sir2A); test: pfSir2 binders on small-molecule microarrays, primary screen, biochemical, small-molecule microarray, 635 nm fluorescence (AID 1098); conditions: small-molecule microarray binding, fluorescence 635 nm; higher = more signal;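 also: score merges spot fluorescence intensity with its signal-to-noise ratio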
[12] = small-molecule microarray binders of probe aDKK1, primary screen, biochemical, biotinylated probe, 635/667 nm fluorescence (AID 1099); conditions: higher = more signal;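 also: score merges 667nm spot fluorescence with signal to noise across triplicate slides; reference of the scale not given here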
[13] = small-molecule microarray binders of probe aCHRDL2, primary screen, biochemical, biotinylated probe, 635/667 nm fluorescence (AID 1100); conditions: higher = more signal
[14] = splicing luciferase reporter signal modulators, primary screen, spliceosome inhibition project, cell-based, HEK293, splice +/- reporter (AID 1101); conditions: luminescence, 24 h, higher = more signal, called active from +8 up or from −8 down;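 also: HEK293 cells carrying a splicing-competent luciferase reporter gene; test concentration not given here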
[15] = target: Fibroblast growth factor 10 (Homo sapiens) (UniProt O15520); test: FGF10 binders on small-molecule microarrays, primary screen, biochemical, small-molecule microarray, 635 nm fluorescence (AID 1102); conditions: FGF10 binding, fluorescence 635 nm, higher = more signal
[16] = tested on: glycogen synthase kinase-3 (GSK3A per assay name; protocol says GSK3B); test: GSK3 binders on small-molecule microarrays, primary screen, biochemical, small-molecule microarray, 635 nm fluorescence, GSK3A (AID 1103); conditions: small-molecule microarray binding, fluorescence 635 nm; higher = more signal; also: the record names both GSK3A and GSK3B
[17] = target: Epidermal growth factor receptor (Homo sapiens) (UniProt P00533); test: EGFR binders on small-molecule microarrays, primary screen, biochemical, small-molecule microarray, 635 nm fluorescence (AID 1104); conditions: EGFR binding, higher = more signal;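 also: score merges 667 nm emission intensity with spot signal to noise over triplicate slides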
[18] = target: Follistatin-related protein 3 (Homo sapiens) (UniProt O95633); test: FSTL3 binders on small-molecule microarrays, primary screen, biochemical, small-molecule microarray, 635 nm fluorescence (AID 1105); conditions: FSTL3 binding, higher = more signal;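 also: score merges emission near 667 nm and signal to noise per printed spot across three slides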
[19] = target: Dickkopf-related protein 1 (Homo sapiens) (UniProt O94907); test: DKK1 binders on small-molecule microarrays, primary screen, biochemical, small-molecule microarray, 635 nm fluorescence scan (AID 1106); conditions: DKK1 binding, higher = more signal;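 also: score merges emission near 667 nm with signal to noise over three replicate slides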
[20] = tested on: Inhibin beta A chain (activin A); test: INHBA (activin A) binders on microarrays, primary screen, biochemical, small-molecule microarray, 635 nm fluorescence scan (AID 1107); conditions: small-molecule microarray binding, higher = more signal;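 also: mouse activin A protein probed at 4.33 µg/mL on printed slides; score merges bound-protein fluorescence near 667 nm with spot signal-to-noise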

Dickkopf-related protein 1 (Homo sapiens), sequence (O94907 whole entry, looked up): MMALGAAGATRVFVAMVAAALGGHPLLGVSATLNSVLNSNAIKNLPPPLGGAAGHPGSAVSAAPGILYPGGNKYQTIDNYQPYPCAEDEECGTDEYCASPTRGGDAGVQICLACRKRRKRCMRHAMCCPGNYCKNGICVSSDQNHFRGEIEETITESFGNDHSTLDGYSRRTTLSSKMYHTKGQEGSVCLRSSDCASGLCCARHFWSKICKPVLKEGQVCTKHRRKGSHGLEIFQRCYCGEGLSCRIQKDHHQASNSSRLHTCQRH
Follistatin-related protein 3 (Homo sapiens), sequence (O95633 whole entry, looked up): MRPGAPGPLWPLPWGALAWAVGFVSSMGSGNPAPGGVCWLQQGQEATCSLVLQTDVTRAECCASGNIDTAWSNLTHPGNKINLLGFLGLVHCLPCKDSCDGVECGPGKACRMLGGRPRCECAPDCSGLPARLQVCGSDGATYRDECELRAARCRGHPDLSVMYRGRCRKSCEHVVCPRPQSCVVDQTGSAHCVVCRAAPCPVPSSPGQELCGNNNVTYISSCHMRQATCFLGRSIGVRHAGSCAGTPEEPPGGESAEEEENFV
Epidermal growth factor receptor (Homo sapiens), sequence (P00533 whole entry, looked up): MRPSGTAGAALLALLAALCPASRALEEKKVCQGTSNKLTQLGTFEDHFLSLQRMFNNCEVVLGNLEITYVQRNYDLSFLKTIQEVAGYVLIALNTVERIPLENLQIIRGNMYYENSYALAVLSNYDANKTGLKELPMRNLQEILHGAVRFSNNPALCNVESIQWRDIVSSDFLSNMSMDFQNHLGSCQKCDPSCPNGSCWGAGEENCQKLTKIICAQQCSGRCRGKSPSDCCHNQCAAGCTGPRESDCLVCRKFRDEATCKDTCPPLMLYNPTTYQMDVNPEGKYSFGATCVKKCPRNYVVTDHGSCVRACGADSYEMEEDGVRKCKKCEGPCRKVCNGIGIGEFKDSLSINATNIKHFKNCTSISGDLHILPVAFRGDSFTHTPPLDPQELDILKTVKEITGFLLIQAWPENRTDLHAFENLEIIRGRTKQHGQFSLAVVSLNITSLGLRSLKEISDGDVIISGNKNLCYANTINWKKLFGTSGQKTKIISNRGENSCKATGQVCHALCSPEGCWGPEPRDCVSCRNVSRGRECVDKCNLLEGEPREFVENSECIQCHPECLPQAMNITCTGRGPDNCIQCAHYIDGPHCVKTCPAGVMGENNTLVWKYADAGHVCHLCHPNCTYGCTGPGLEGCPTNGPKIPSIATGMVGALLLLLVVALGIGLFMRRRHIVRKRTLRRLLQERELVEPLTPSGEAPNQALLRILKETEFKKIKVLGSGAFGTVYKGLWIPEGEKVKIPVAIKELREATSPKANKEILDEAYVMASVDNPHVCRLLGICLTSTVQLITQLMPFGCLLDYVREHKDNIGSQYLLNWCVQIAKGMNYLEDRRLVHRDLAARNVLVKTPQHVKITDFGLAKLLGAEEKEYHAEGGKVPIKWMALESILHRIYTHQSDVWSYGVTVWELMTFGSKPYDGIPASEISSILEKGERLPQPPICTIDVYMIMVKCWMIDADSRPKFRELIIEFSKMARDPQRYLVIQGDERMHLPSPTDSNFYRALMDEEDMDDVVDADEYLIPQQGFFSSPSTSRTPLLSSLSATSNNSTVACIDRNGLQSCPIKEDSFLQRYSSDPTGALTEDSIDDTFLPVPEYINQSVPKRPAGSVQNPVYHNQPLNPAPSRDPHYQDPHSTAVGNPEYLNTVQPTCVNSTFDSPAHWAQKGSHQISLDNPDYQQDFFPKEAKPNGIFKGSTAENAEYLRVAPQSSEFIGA
Torsin-1A-interacting protein 2 (Homo sapiens), sequence (Q8NFQ8 whole entry, looked up): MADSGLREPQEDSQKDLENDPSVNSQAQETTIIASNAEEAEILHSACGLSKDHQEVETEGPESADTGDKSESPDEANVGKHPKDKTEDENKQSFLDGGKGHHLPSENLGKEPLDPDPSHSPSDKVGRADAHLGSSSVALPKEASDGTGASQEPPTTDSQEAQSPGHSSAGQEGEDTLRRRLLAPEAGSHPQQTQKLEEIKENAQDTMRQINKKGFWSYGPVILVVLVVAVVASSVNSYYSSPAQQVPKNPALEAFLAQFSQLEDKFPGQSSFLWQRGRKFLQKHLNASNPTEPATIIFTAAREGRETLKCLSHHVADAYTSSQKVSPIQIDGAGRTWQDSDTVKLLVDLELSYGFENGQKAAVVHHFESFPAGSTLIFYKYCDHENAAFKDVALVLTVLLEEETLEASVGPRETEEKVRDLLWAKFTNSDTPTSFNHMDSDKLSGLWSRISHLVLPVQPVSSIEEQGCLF
Neurogenic locus notch homolog protein 3 (Homo sapiens), sequence (Q9UM47 whole entry, looked up): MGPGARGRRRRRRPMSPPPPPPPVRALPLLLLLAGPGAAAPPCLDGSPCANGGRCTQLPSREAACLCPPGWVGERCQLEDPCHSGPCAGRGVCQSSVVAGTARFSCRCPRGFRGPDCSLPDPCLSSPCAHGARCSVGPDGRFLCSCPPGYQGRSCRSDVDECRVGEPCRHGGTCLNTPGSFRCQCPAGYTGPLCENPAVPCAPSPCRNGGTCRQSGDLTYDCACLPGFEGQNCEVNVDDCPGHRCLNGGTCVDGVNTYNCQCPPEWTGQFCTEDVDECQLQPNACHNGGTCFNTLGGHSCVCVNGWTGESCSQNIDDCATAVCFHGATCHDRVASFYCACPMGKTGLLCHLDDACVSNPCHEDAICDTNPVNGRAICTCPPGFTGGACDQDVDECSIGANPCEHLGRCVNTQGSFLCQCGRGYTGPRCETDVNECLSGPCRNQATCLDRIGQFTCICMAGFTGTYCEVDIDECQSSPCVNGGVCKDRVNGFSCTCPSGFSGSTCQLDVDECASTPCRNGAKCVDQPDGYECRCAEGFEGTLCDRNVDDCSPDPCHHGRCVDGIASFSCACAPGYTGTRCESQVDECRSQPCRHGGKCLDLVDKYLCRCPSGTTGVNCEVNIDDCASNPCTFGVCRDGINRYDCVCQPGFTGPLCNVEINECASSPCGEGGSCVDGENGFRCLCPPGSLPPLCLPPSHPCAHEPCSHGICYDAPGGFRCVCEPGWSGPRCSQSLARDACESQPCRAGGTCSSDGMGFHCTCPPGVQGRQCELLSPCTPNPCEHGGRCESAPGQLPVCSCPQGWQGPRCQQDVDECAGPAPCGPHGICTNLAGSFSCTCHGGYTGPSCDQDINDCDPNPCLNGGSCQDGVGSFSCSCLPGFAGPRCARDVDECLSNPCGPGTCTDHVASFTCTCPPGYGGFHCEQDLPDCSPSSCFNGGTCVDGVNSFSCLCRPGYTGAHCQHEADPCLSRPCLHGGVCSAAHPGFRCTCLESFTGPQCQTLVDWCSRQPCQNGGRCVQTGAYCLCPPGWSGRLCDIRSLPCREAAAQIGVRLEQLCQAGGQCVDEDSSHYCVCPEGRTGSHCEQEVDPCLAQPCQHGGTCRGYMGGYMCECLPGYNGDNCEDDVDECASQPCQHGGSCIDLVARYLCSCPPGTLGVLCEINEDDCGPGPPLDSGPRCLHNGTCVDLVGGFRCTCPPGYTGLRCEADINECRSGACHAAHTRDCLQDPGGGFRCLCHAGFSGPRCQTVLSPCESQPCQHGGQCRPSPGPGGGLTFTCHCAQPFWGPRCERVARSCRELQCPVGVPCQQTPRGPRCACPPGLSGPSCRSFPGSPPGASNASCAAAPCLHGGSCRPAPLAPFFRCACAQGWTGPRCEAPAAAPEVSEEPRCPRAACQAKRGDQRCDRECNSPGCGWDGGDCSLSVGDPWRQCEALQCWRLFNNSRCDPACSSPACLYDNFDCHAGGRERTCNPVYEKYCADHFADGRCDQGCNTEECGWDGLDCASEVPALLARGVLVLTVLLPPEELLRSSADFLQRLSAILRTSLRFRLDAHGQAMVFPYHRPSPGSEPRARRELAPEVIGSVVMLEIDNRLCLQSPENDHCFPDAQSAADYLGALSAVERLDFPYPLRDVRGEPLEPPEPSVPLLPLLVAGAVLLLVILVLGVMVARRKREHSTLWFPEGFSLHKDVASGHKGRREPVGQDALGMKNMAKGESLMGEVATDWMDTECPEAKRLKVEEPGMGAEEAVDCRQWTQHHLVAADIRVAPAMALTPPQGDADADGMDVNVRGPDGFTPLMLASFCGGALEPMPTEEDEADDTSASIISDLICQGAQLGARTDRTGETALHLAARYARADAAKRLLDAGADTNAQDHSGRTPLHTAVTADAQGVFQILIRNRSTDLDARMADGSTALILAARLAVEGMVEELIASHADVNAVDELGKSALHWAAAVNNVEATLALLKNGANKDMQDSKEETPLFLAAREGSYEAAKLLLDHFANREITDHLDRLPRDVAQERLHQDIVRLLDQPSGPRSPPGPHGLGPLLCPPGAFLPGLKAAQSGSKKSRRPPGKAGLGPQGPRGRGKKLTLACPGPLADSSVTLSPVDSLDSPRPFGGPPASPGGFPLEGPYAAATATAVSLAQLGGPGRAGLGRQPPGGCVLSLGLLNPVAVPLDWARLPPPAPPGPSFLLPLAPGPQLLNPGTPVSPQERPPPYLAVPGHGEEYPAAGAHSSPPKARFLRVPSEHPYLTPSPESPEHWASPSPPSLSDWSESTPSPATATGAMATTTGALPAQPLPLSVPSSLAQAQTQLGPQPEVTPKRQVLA
Fibroblast growth factor 10 (Homo sapiens), sequence (O15520 whole entry, looked up): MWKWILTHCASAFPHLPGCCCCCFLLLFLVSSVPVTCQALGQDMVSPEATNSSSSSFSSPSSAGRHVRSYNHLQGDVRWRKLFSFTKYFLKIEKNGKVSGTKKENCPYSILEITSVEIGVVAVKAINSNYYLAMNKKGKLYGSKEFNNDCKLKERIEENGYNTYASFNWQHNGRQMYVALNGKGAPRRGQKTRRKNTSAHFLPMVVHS

SMILES | composite z-score [1] | z-score [2] | z-score [3] | z-score [4] | composite z-score [5] | z-score [6] | composite z-score [7] | composite z-score [8] | composite z-score [9] | composite z-score [10] | composite z-score [11] | composite z-score [12] | composite z-score [13] | z-score [14] | composite z-score [15] | composite z-score [16] | composite z-score [17] | composite z-score [18] | composite z-score [19] | composite z-score [20]
O=C1NC(=O)C2C1C=CC(C(O)C=Cc1ccc([N+](=O)[O-])cc1)N2Nc1ccccn1 (stereo not given) | 0.403 | 0.459 (inactive) | 1.31 (inactive) | -0.108 (inactive) | 1.51 | -0.298 (inactive) | 0.0866 | 0.289 | -0.135 | -0.094 | 1.1 | 0.141 | 0.239 | 1.5 (inactive) | 0.267 | -0.0039 | 1.07 | 0.479 | 0.697 | 1.32
C=CC[C@]1(C(=O)OC)N=C(c2ccc(OCCCO)cc2)O[C@H]1c1ccccc1CN=[N+]=[N-] | 0.828 | -0.664 (inactive) | -2.28 (inactive) | -0.723 (inactive) | 1.37 | 1.37 (inactive) | 0.4 | -0.101 | -0.823 | -0.0828 | 0.212 | 1.21 | 1.44 | -1.4 (inactive) | -0.404 | -0.52 | -0.493 | -0.363 | -0.795 | 1.31
O=C1c2ccccc2[C@](Cc2ccccc2I)(C(=O)NCC(F)(F)F)[C@H](c2ccc(CO)cc2)N1Cc1ccccc1C(F)(F)F | 1.34 | 0.129 (inactive) | -1.15 (inactive) | -1.32 (inactive) | 2.54 | 0.098 (inactive) | -0.366 | -0.11 | 1.02 | 0.0443 | 0.795 | -0.582 | -0.243 | 0.133 (inactive) | 0.222 | 0.926 | 0.106 | 0.523 | 0.0221 | -0.33
C[N+](C)(C)CCCCNC(=O)[C@H]1C[C@H]2C(=O)NCC(=O)N2[C@H]1c1cccc(OCCO)c1 | 1.54 | -0.138 (inactive) | 0.0073 (inactive) | -1.66 (inactive) | 0.57 | -0.271 (inactive) | -0.0463 | 1.91 | 1.05 | 0.0717 | 1.59 | 0.0166 | -0.335 | 0.589 (inactive) | 1.45 | 1.29 | 1.09 | 1.49 | 1.84 | 0.747
COC(=O)[C@@]1(Cc2ccc(OC)cc2)[C@H]2c3cc(C(=O)N(C)C)n(Cc4ccc(C)c(F)c4F)c3C[C@H]2CN1C(=O)c1ccccc1 | 0.223 | 1.14 (inactive) | 0.491 (inactive) | 0.972 (inactive) | 2.84 | -0.716 (inactive) | 0.146 | -0.268 | 0.797 | -0.0972 | 0.274 | 0.627 | 0.993 | -1.25 (inactive) | 0.0253 | -0.109 | -0.902 | 0.0502 | -1.11 | 0.781
O=C(CS)NCCCCCCNC(=O)[C@@H]1C[C@@H]2C(=O)N[C@@H](Cc3ccccc3)C(=O)N2[C@@H]1c1ccc(O)cc1 | 1.53 | 0.205 (inactive) | 1.52 (inactive) | 1.99 (inactive) | 2.97 | 0.988 (inactive) | -0.0741 | 0.652 | 1.16 | -0.0271 | 1.6 | -0.0356 | 0.307 | -0.376 (inactive) | 1.03 | 1.32 | 0.411 | 1.19 | 1.18 | 0.617
CN1CCC(CCCO)=CC1C1CC1 (stereo not given) | 0.608 | -0.477 (inactive) | -0.851 (inactive) | -0.761 (inactive) | -0.463 | 1.08 (inactive) | -0.308 | 0.724 | 0.0618 | -0.104 | 0.537 | -0.499 | -0.896 | -1.18 (inactive) | 0.59 | 0.348 | 0.0647 | 0.0254 | 0.293 | 0.719
CC(C)CNC(=O)[C@@]1(C)c2ccccc2C(=O)N(Cc2ccc(OC(F)(F)F)cc2)[C@H]1c1ccc(CO)cc1 | -0.379 | -0.545 (inactive) | -0.808 (inactive) | -0.53 (inactive) | 0.932 | 1.52 (inactive) | 0.117 | -1.13 | -1.27 | -0.112 | -0.857 | 0.629 | 1.14 | 0.581 (inactive) | -0.494 | -0.694 | -1.15 | -0.877 | -0.973 | 0.159
O=C1C2C=CC(C(O)c3ccccc3)N(n3cnnc3)C2C(=O)N1Cc1ccccc1 (stereo not given) | 0.345 | -1.3 (inactive) | 0.264 (inactive) | -0.881 (inactive) | 1.28 | -0.734 (inactive) | 0.116 | -0.0596 | -0.163 | -0.0112 | 0.0854 | 0.446 | 0.908 | -0.524 (inactive) | 0.0573 | -0.279 | 0.392 | -0.117 | -0.433 | 1.46
CC(C)[Si]1(C(C)C)O[C@@H](c2ccccc2)c2cc(C3CC3)nc(-c3ccc(Oc4ccccc4)cc3)c21 | -0.63 | 0.995 (inactive) | -0.808 (inactive) | 1.21 (inactive) | 0.369 | 1.94 (inactive) | -0.142 | -0.101 | -1.22 | -0.169 | -1.25 | -0.105 | -0.037 | -0.961 (inactive) | -0.318 | -0.343 | -0.0891 | -0.489 | -0.159 | 0.513
